Source: PubChem BioAssay (NCATS)
Results filed as inconclusive are left out. Calls of active or inactive are those of the source. The call rests on the fitted dose curve.

Each molecule was assayed against Atrial natriuretic peptide receptor 1 (Homo sapiens) (UniProt P16066) (assay: Natriuretic polypeptide receptor (hNpr1) antagonism - Pilot CMLD screen (AID 1347052)). Conditions: HEK293 hNpr1 GloSensor cGMP luminescence, ANP-stimulated; series mostly up to 9.22 µM.
Experimental: In order to identify small molecular compounds that inhibit the hNpr1 receptor we developed a high-throughput assay to measure inhibition of the guanylate cyclase activity of the receptor. cGMP production was measured using a circular permutated Firefly luciferase (FLuc) enzyme functionally linked to the cGMP binding domain of human phosphodiesterase 5 (GloSensor technology pGS-40F, (Fan, F. et al. 2008). The cGMP-sensor was expressed in human embryonic kidney 293 (HEK-293) cells and FLuc activity was measured after stimulation with hNrp agonist peptide. hNrp agonists activates the receptor's associated guanylyl cyclase (GC) domain producing cGMP which then binds to the GloSensor resulting in FLuc activation, the enzymatic activity of which can be measured as bioluminescence with addition of luciferin substrate.
This assay was initially piloted by testing with a small library of specialty compounds.
PROTOCOL TABLES (as described by Inglese J, Shamu CE and Guy RK. 2007)
SEQUENCE No. (e.g., 1, 2, 3, etc.); […] (e.g., Cells, Incubation, Reagent, etc.); VALUE and DESCRIPTION.
1. Cells. Seed 1500 HEK293 cGMP-sensor cells expressing hNpr1 per well in 4uL into Greiner 1536-well white/solid bottom high base, tissue culture-treated plates.
2. Incubation. Incubate plated cells at 37C in 5% CO2, 95% RH overnight.
3. Reagent. Add 1uL per well GloSensor reagent from Promega (2% final concentration) or CO2 independent media vehicle control to respective columns of Greiner 1536-well plates.
4. Incubation. Incubate plated cells at room temperature for 2 h, protect from light.
5. Compounds. Library compounds and A-71915 control added at 23 nL per well, transferred by Pin Tool.
6. Incubation. Incubate plated cells for 30 min. at room temperature, protect from light.
7. Detector. GloSensor baseline pre-read luminescence measured using CCD-based camera (Viewlux).
8. Compound. Add 1uL of hNppA peptide to 0.1 nM final concentration to stimulate hNpr1 or CO2 independent media as vehicle control.
9. Incubation. Incubate treated cells at room temperature for 20 min., protect from light.
10. Detector. GloSensor post-hNppA luminescence measured using CCD-based camera (Viewlux).
NOTES (numbers refer to Sequence numbers above)
1. HEK293 cells expressing hNpr1 and GIP/pGS-40F grown to 85-95% confluence (48-72 h) in T175 culture flasks (CO2 independent media supplemented with 10% FBS, 1% Pen/Strep antibiotics and 1 ug/mL puromycin). Trypsinize and harvest cells from T175 culture flasks and filter through 40 um cell strainer. Cells counted with Invitrogen Countess (30,000,000 - 50,000,000 cells/flask). Cells diluted to a final concentration of 375 cells/uL in CO2 independent media and a Millipore multidrop used to dispense 1500 cells per well (4uL/well) into 13 1536-well Greiner White/Solid bottom, high base tissue-culture treated (TC) plates and one Aurora 1536-well Black/Clear bottom, low base, TC plate (for visual inspection of cell health throughout the duration of the assay).
2. Cells incubated overnight at ambient temperature, 24 h. at 37C in 95% RH incubator protected from light, covered with metal lid with gas-exchange holes.
3. Prepare GloSensor Reagent (Promega): Reconstitute GloSensor luciferase substrate by adding 8.2mL Hepes buffer to 250mg substrate, mix well, protect from light and stored at -80C. Prepare a fresh 12% GloSensor solution in CO2 independent supplemented plating media (see above). Mix well and store at ambient temperature, protected from light. 1uL 12% GloSensor Luciferase Reagent added (2% final concentration) to respective columns of 13 x 1536-well Greiner plate with BioRaptr, 1uL CO2 independent plating media added to respective columns as vehicle control with BioRaptr.
4. Cells incubated for 2 h. at ambient temperature, protected from light with metal lid with gas-exchange holes.
5. A-71915 stock solution prepared (10 mM in DMSO). […]

Atrial natriuretic peptide receptor 1 (Homo sapiens), sequence (P16066 whole entry, looked up, the tested form may be a part): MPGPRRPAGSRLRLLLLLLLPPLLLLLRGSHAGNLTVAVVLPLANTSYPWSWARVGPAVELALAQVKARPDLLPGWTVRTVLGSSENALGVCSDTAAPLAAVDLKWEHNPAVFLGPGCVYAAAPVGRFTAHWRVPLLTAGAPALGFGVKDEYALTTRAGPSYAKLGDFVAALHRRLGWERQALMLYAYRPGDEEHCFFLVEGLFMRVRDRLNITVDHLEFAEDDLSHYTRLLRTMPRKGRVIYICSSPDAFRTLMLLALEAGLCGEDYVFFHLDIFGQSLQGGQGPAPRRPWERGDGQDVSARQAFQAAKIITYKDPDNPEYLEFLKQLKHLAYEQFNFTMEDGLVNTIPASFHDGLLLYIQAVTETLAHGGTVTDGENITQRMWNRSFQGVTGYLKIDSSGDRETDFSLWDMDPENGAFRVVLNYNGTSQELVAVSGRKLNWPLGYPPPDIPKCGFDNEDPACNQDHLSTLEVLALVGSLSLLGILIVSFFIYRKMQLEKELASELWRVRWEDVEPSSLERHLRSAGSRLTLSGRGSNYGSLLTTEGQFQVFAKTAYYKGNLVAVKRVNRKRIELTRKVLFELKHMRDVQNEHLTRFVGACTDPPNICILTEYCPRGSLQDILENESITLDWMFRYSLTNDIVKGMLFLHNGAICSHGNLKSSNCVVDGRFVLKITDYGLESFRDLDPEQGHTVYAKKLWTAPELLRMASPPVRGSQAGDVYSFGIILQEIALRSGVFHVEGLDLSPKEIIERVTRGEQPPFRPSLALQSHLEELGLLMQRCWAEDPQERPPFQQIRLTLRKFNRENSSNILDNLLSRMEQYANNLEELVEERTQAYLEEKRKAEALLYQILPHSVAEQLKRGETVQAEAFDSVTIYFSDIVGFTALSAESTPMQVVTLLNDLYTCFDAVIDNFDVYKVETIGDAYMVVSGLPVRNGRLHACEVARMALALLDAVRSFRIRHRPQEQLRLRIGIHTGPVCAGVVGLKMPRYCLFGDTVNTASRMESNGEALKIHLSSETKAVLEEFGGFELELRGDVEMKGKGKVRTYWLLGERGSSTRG

SMILES	outcome
COC(=O)[C@@]12Cc3ccccc3[C@H]1C[C@H](C)[C@@H](C)N2C(=O)C(F)(F)F	inactive
COC(=O)[C@@]1(C=C2c3ccccc3[C@@H](OC)[C@@H]2C)[C@@H]2Oc3ccccc3[C@@H]21	inactive
CCOC(=O)[C@]12C[C@]3(OC)CCN(C(=O)N[C@@H]1c1ccccc1)[C@@H]32	inactive
CCOC(=O)[C@]12C[C@@H]3OCCN(C(=O)N[C@@H]1c1ccccc1)[C@@H]32	inactive
CC(=O)[C@]12C[C@@H]3CCN(C(=O)N[C@@H]1c1ccccc1)[C@@]32C	inactive
CCOC(=O)[C@@]12C3[C@@H](CCN3C(=O)N[C@@H]1c1ccccc1)[C@@H]2C (some centres not stated)	inactive
CCOC(=O)[C@]12C[C@]3(C)CCN(C(=O)N[C@@H]1c1ccccc1)[C@@H]32	inactive
CCOC(=O)[C@]12C[C@]3(C)CCCN(C(=O)N[C@@H]1c1ccccc1)[C@@H]32	inactive
COC(=O)[C@]12C[C@@H]3CCN(C(=O)N[C@@H]1c1ccccc1)[C@@]32C	inactive
COC(=O)C1c2c(n(C)c3ccccc23)[C@H]2[C@@H](C)[C@H](OC)c3ccccc3[C@@H]12 (some centres not stated)	inactive
COC(=O)C12CC3=CCC4C(=O)N(c5ccccc5)C(=O)C4C3Cc3ccccc3[C@H]1CNC2=O (some centres not stated)	inactive
CCOC(=O)[C@@]12[C@@H]3[C@@H](CCN3C(=O)N[C@H]1c1ccccc1)C2(C)C	inactive
COC(=O)C1=C2CCO[C@@H]2[C@H]2[C@@H](C)[C@H](OC)c3ccccc3[C@H]12	inactive
COC(=O)[C@@]1(C=C[C@@H](C)[C@H](OC)c2ccccc2Br)[C@@H]2Oc3ccccc3[C@@H]21	inactive
COC(=O)C1C2CC(C)C(c3ccccc32)N1C(=O)C(F)(F)F (configuration not stated)	inactive
COC(=O)[C@@]1(C=C2c3ccc(F)cc3[C@@H](OC)[C@@H]2C)[C@@H]2c3ccccc3O[C@@H]21	inactive

SMILES	outcome
COC(=O)C1=C[C@H]([C@@H](C)[C@H](OC)c2ccccc2Br)[C@H]2[C@H]1c1ccccc1N2C	inactive
CCC[C@]12CCN3C(=O)N[C@@H](c4ccccc4)[C@](C(=O)OCC)(C1)[C@H]32	inactive
COC(=O)[C@@]1(C=C2c3ccc(F)cc3[C@@H](OC)[C@@H]2C)[C@@H]2Oc3ccccc3[C@@H]21	inactive
CC(=O)[C@]12[C@H](c3ccccc3)[C@@H]3CCN(C(=O)N[C@H]1c1ccccc1)[C@@]32C	inactive
CCOC(=O)[C@]12C[C@@H]3CCN(C(=O)N(C(C)=O)[C@@H]1c1ccccc1)[C@@H]32	inactive
COC(=O)[C@@H]1[C@@H](c2ccccc2)[C@H]2C(=O)c3c(OC)cc(OC)cc3O[C@@]12c1ccc(OC)cc1	inactive
C=C(C)C(=O)CP(=O)(OCC)OCC	inactive
COC(=O)C1(C)C2CC(C)C(c3ccccc32)N1C(=O)C(F)(F)F (configuration not stated)	inactive
CC(=O)[C@]12C[C@]3(C)CCCN(C(=O)N[C@@H]1c1ccccc1)C32 (some centres not stated)	inactive
COC(=O)C1=C2CCCO[C@H]2[C@@H]2[C@@H](C)[C@H](OC)c3ccccc3[C@@H]12	inactive
CC(=O)[C@@]12C3[C@@H](CCN3C(=O)N[C@H]1c1ccccc1)[C@H]2c1ccccc1 (some centres not stated)	inactive
CC(=O)[C@]12C[C@@H]3CCCN(C(=O)N[C@@H]1c1ccccc1)[C@@H]32	inactive
COC(=O)C1=NN=C(C(=O)OC)[C@@]2(C)c3ccccc3NC12 (some centres not stated)	inactive
C=C1[C@@H]2CCN3C(=O)N[C@@H](c4ccccc4)[C@@]1(C(=O)OCC)C23 (some centres not stated)	inactive
CO[C@@H]1c2ccccc2[C@H]2C(C(=O)O)c3c(n(C)c4ccccc34)[C@H]2[C@H]1C (some centres not stated)	inactive
COC(=O)C1=C2CCO[C@H]2[C@@H]2[C@@H](C)[C@H](OC)c3ccccc3[C@@H]12	inactive
